Results on 68 compounds are retold here after PubChem BioAssay AID1347041 (National Center for Advancing Translational Sciences (NCATS), 2019).

Molecules are shown by their SMILES. “And” between values parts separate entries of the source, which are not always exact repeats. Identical values can stand only once. Among all 480,000 compounds or so, about 740 (0.15%) were called active. Rule as the data show it: active = activity change below about -30%; inconclusive = mostly about -25% to -30%; inactive = weaker than that. The sample as a whole holds a higher share of actives than the screen did. Some compounds were tested as several samples or in several runs, with calls that do not always agree.

This test deals with L-lactate dehydrogenase A chain (Homo sapiens) (UniProt P00338). The test is described as follows: qHTS assay for inhibitors of human lactate dehydrogenase.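 Also: values are at about 110 or 230 µM; plate controls were DMSO wells for no effect and wells without enzyme for full effect.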 As to conditions: purified LDHA, NADH/diaphorase-resazurin fluorescence; stronger effect = lower value. The essentials:
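Enzyme activity of human lactate dehydrogenase 5 (2 nM; 0.06 mM NADH, 0.2 mM pyruvate, 5 min, RT) is measured via a resazurin/diaphorase fluorescence readout of residual NADH.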
(In general: qHTS replaces the single test concentration by a dilution series.)
Turning to `CCNC(=O)c1nnc(C(=O)Nc2cccc(Cl)c2)s1`, the activity change is 6.18% (inactive).
With `O=C(CCC1NC(=O)c2ccccc2NC1=O)NC1CCCC1` (stereo not drawn), the activity change is -4.57% (inactive).
Then `O=C1C2C3C=CC(C3)C2C(=O)N1c1ccc(S(=O)(=O)Nc2nccs2)cc1` (stereo not drawn), with -9.54% (inactive); and `COc1ccc(-c2cc(C(=O)O)c3cc(C)ccc3n2)cc1OC`, with 6.4% (inactive).
Then `Cn1ccnc1Sc1nc2c(c(=O)n(C)c(=O)n2C)n1Cc1ccc(F)cc1`, with 1.87% (inactive).
Then `CCN(c1ccccc1)c1nnc(NC(=O)Nc2ccccc2OC)s1`, with -2.61% (inactive); and `Oc1ccc2ccccc2c1C=NCCc1ccccc1`, with 43.7% (inactive).
In the case of `CSc1ccc(Cl)c(C(=O)OCC(=O)N2CCNC2=O)c1`, the activity change is -5.09% (inactive).
Regarding `CN(Cc1ccc(Cl)cc1)C(=O)Cn1nnn(-c2cccs2)c1=O`, the activity change is -0.86% (inactive).
Then `Cc1ccc(-c2nnn(Cc3csc(-c4ccccc4Cl)n3)n2)cc1`, with -3.25% (inactive); and `O=C(CCc1nc(-c2ccccc2)no1)N1CCc2sccc2C1c1cccs1` (stereo not drawn), with 9.21% (inactive); and `O=C(CCn1ccccc1=O)Nc1ccc(Cl)cc1Cl`, with 11.9% (inactive).
The same measure for `Cc1ccccc1NC(=O)Cc1nnc(SCC(=O)c2ccc(C#N)cc2)n1C`: 2.1% (inactive); for `C=CC(=O)OCCOCCOCCOCCOC(=O)C=C`: -3.09% (inactive).
Then `CCN(CC(=O)Nc1ccc(S(=O)(=O)N2CCCC2)cc1)CC(=O)Nc1cccc(OC)c1`, with -38.2% (active); and `Cc1ccc(/C=C(/C#N)C(=O)c2ccsc2)cc1C`, with 4.55% (inactive).
For `O=C(O)CCC(=O)O`, the activity change is 0.526% (inactive).
`COc1cccc(CNC(C)C(=O)Nc2ccc(S(=O)(=O)N3CCCC3)cc2)c1` (stereo not drawn): the activity change is -0.452% (inactive).
Then `Cc1ccc(-c2ccccc2N)cc1`, with -2.5% (inactive).
In the case of `NC(N)=Nc1ccc(F)cc1`, the activity change is 0.928% (inactive).
Then `CN(C(=O)c1cnc(N2CCOCC2)c2ccccc12)C1CCCCC1`, with 3.81% (inactive); and `Cc1ccc(-c2nc(=N)sn2Cc2ccccc2)cc1`, with -80.9% (active).
Then `Cc1ccc(N(CC(=O)N2CCN(C/C=C/c3ccccc3)CC2)S(C)(=O)=O)cc1`, with -0.0793% (inactive); and `O=C1CCCC2=C1C(c1cccnc1)CC(=O)N2c1ccccc1C(F)(F)F` (stereo not drawn), with 0.301% (inactive); and `Cc1cc(OC(=O)c2c(Cl)cccc2Cl)nc(C)n1`, with -6.35% (inactive).
Then `Cc1nn(CC(=O)Nc2ccc3c(c2)nc2n3CCN(C)C2)c(=O)c2ccccc12`, with 2.93% (inactive); and `Fc1cccc(Cl)c1CNc1ccc(Cl)cc1`, with 11.8% (inactive); and `O=C(c1ccc[nH]1)c1cc2cc(Br)ccc2o1`, with -2.8% (inactive).
On to `Cc1cc(Nc2cccc(Cl)c2)n2nc(Cc3ccccc3)nc2n1`, for which the activity change is -15% (inactive).
As to `O=C(Nc1ccc2c(c1)OCCCO2)c1ccccc1OCc1ccc(F)cc1`, the activity change was 7.94% (inactive).
The same measure for `O=C(N/N=C/c1ccccc1OCCOc1ccc([N+](=O)[O-])cc1)Nc1ccccc1`: -7.59% (inactive).
The same measure for `COc1cccc(/C=N/NC(=O)c2[nH]nc3c2CCc2ccccc2-3)c1O`: -78.6% (active); for `N#Cc1cc(NCC(=O)N2CCNC2=O)ccc1Cl`: -31.1% (active).
Then `COc1ccc(NC(=O)c2cnn3c2NC(C(=O)O)=CC3c2ccc(F)cc2)cc1` (stereo not drawn), with 18.2% (inactive); and `O=[N+]([O-])c1cc(S(=O)(=O)Nc2ccc(Cl)cc2)ccc1N/N=C/c1ccccc1C(F)(F)F`, with 3.88% (inactive); and `CCNC(=O)CN1CCN(C(C(=O)O)c2c[nH]c3ccc(OCc4ccccc4)cc23)CC1` (stereo not drawn), with -6.48% (inactive).
Turning to `CCOC(=O)c1cc(S(=O)(=O)Nc2cccc(C)c2C)[nH]n1`, the activity change is -1.21% (inactive).
Regarding `O=C(O)CCC(=O)Nc1ccc2c(C(C(=O)O)N3CCN(c4ccccc4)CC3)c[nH]c2c1` (stereo not drawn), the activity change was -5.22% (inactive).
As to `CCCn1nc(C(=O)Nc2ccc(OC)c(NC(C)=O)c2)c2ccccc2c1=O`, the activity change is -2.1% (inactive).
The same measure for `O=C(COc1ccccc1F)OCc1cc(=O)n2nc(C3CCCCC3)sc2n1`: -0.186% (inactive) and -35% (active); for `CN(Cc1ccc(OC(F)F)cc1)C(=O)c1nn(Cc2ccccc2)c(=O)c2ccccc12`: 13.3% (inactive); for `Cc1nc(-c2ccc(F)cc2)c(CC(=O)N2CCN(S(=O)(=O)c3ccc(F)cc3)CC2)s1`: 7.31% (inactive) and -4.86% (inactive).
For `COc1ccc(-c2c(C)c3cc(OS(=O)(=O)c4ccc(F)cc4)ccc3oc2=O)cc1OC`, the activity change is 1.58% (inactive).
Then `Cc1ccc(CN2C(=O)SC(Nc3ccccc3)C2=O)cc1` (stereo not drawn), with -3.19% (inactive); and `CC(Sc1nc2cc(S(=O)(=O)N3CCCCC3)ccc2o1)C(=O)Nc1cccc(Cl)c1` (stereo not drawn), with 6.97% (inactive).
Then `O=C(OCc1ncc(-c2ccccc2)o1)c1c(F)cccc1Cl`, with -4% (inactive).
Take `COc1ccc(OC)c(C2C(C#N)=C(N)Oc3cc(O)ccc32)c1` (stereo not drawn): the activity change is 6.17% (inactive).
The same measure for `Cc1cc(C)c(/C=N/NC(=O)c2ccccc2)c(C)c1`: 4.2% (inactive); for `CC(=O)Nc1cccc(NC(=O)c2nc(-c3ccccc3)oc2C)c1`: -3.27% (inactive); for `Cc1nc2cc(NC(C)C(=O)Nc3ccccc3Cl)ccc2o1` (stereo not drawn): -7.75% (inactive).
The same measure for `CN1CCN(CCC2(Cc3ccccc3)CCOC(C)(C)C2)CC1` (stereo not drawn): -4.19% (inactive); for `CCOC(=O)c1c(C)[nH]c(C(=O)COc2cc(Cl)ccc2Cl)c1C`: -3.64% (inactive).
The same measure for `CC(=O)c1ccccc1NC(=O)c1ccccc1Cc1ccccc1`: -24.1% (inactive); for `O=C(O)c1cc(NC(=O)c2ccc(Cl)s2)cc(C(=O)O)c1`: -9.52% (inactive).
Regarding `CCCc1cc(=O)oc2cc(OC(C)C(=O)Nc3cccc(C(C)=O)c3)ccc12` (stereo not drawn), the activity change was 1.35% (inactive).
For `O=C(O)Cc1ccc(F)c2ccccc12`, the activity change is 2.09% (inactive).
Consider `COc1ccc(C(=O)Nc2oc3ccc(Cl)cc3c(=O)c2-c2ccc3c(c2)OCO3)cc1`, for which the activity change was -4.91% (inactive).
The same measure for `CC1CCN(C(=O)C(C)n2cnc3c2c(=O)n(C)c(=O)n3C)CC1` (stereo not drawn): 1.51% (inactive); for `Cc1cc(C)n2ncc(-c3noc(C(=O)NC4CCCC4)n3)c2n1`: -0.0013% (inactive).
As to `CC(C)(C)C(=O)N1CCC(C(=O)N2CCC(c3nc4ccccc4o3)CC2)CC1`, the activity change was 0.769% (inactive).
`CC(NC(=O)c1cc(Cl)sc1Cl)C12CC3CC(CC(C3)C1)C2` (stereo not drawn): the activity change was 1.53% (inactive).
The same measure for `COc1ccc(CNS(=O)(=O)c2ccc(-c3ccc(=O)[nH]n3)s2)cc1`: -1.99% (inactive); for `Cc1ccc(NC(=O)C2=Cc3sc4c(c3CS2)CCCC4)c(C)c1`: 4.96% (inactive).
Take `Cc1c(C(=O)C(=O)NC(C)c2ccccc2)c2ccccc2n1C` (stereo not drawn): the activity change is -3.86% (inactive).
Then `COc1ccc(-c2nc(=N)sn2-c2ccccc2)cc1`, with -63.7% (active); and `COc1ccc(Nc2ccccc2)cc1`, with 15% (inactive).
Then `CC(C)Cn1nc(C(=O)NCc2ccccc2F)c2ccccc2c1=O`, with 8.3% (inactive); and `CC(N)c1cccc([N+](=O)[O-])c1` (stereo not drawn), with 8.12% (inactive).
